# SNCA viab count – counter-screen for SNCA expression inhibitors: cell viability; 150,000 compounds, 0.12% hits; HEK-293-SNCA-luc viability, GF-AFC fluorescence, 24 h; Potency, µM (titrated, usually from 57.1 µM), for inactives: at the highest dose activity change, negative = cytotoxicity, usual class: cytotoxic;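 also: 0% = DMSO-treated cells and -100% = medium-only wells without cells; nearly all actives have a fitted effect of over 30% in size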
#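 HEK-293-SNCA-luc cells (1500/well) plated 24 h, then exposed 24 h to a dilution series; GF-AFC added 30 min at 37C, fluorescence 405/540 nm; normalised to medium-only and DMSO wells, Hill fit.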
# SNCA expr inhib – inhibitors of alpha-synuclein (SNCA) gene expression. HEK-293 SNCA-luciferase knock-in, luminescence, 24 h. Potency, µM (doses to about 57.2 µM), for the others: top-dose activity change, negative = inhibition, actives largely listed as inhibitors. 140,000 compounds, 0.17% hits. AID 1671194;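 also: plate controls were DMSO cells for no effect and cell-free wells for full effect; nearly all actives have a fitted effect of over 45% in size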
# GPT2 inh – GPT2 alanine aminotransferase inhibition; Recombinant GPT2, coupled pyruvate oxidase/HRP Amplex Red fluorescence; AID 1671188; Q8TD30; Potency, µM (titrated, usually from 57.7 µM), without a hit: at the top dose activity change, negative = inhibition, hits mostly inhibitors; 100,000 compounds, 0.25% hits; also: nearly all actives have a fitted effect of over 60% in size
# Target sequence (Q8TD30 whole entry, looked up): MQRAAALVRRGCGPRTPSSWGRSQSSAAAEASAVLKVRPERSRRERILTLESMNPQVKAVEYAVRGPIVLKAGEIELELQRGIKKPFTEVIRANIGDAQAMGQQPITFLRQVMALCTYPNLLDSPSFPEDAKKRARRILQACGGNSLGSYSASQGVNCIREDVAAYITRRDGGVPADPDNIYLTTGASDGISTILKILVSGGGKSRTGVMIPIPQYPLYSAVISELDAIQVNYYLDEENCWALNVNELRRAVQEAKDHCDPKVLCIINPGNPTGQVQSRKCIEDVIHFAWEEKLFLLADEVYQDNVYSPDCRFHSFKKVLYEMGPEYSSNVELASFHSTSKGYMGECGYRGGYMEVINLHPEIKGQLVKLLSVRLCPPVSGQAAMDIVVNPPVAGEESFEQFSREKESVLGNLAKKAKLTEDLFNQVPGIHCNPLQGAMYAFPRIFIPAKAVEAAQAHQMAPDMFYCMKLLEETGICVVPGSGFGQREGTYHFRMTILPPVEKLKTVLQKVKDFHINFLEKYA
#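 Fluorescence of coupled pyruvate oxidase/HRP/Amplex Red system (50uM Amplex, 30 min, dark) reports pyruvate formed by GPT2. Enzyme reaction: 10ng/uL GPT2, 2mM L-alanine, 250uM a-KG, 30 min room temperature, pH 7.5; 50uM AOA control.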
# Active calls of the source: *; i = inactive; ? = inconclusive; . = no result given; ! = not active in a repeat; [ ] = dose if it differs, or a comment. Most compounds without a hit are left out; they make up all but 0.36% or so of the library. Calls follow the shape of the dose curve; as a rule, active = well fitted curve in the direction sought with a large enough effect; inconclusive = small, poorly fitted or top-dose-only effect, or another doubt; inactive = no such curve, though single readings can be large; an effect the other way counts as inactive or inconclusive. Unless noted, % is scaled to controls: 0 for no effect and ±100 for the full control effect; potency is read from the fitted curve at half-maximal effect.
SMILES,SNCA viab count,SNCA expr inhib,GPT2 inh
O=C(CN1C(=O)COc2ccc(S(=O)(=O)N3CCCCCC3)cc21)Nc1cccc(Cl)c1,?,10µM*,.
COc1ccc(OC)c(CN2CCCn3nc(C)c(-c4ccccc4C(C)C)c32)c1,-29%[87.6 µM],?,i
COCCN1CCNc2cc(Nc3cccc(OC)c3)ncc2C1,-18%[87.6 µM],79%[87.6 µM],4%[88.5 µM]
COc1ccc(CNC(=O)C(=O)Nc2ccccc2OC)cc1,-11%,35%,.
COc1ccc(N2CCN(C3CCCN(CC=C(C)C)C3)CC2)cc1 (stereo not given),-1%,-18%,?
O=C(Cc1c[nH]c2ncc(-c3ccc(Cl)cc3)cc12)NCc1cccnc1,4%[87.6 µM],17%[87.6 µM],-5%[88.5 µM]
COc1ccccc1CN1CCCn2nc(C)c(-c3ccccc3C(N)=O)c21,?,3.5µM*,-13%[88.5 µM]
COc1ccccc1-c1cccc(C(=O)N2CCN([S+](=O)([O-])c3ccccc3)CC2)c1,7%[12.5 µM],-29%,i
CCSc1ncc(Cl)c(C(=O)Nc2ccc(S(=O)(=O)N(C)c3ccccc3)cc2)n1,22%,?,.
CN(C)CCCOc1nn(Cc2ccccc2)c2ccccc12,-5%,-2%[25.6 µM],1.3µM*!
CCC(=O)N1CCN(c2nc3c(s2)CC(C(=O)Nc2ccc(F)cc2F)CC3)CC1 (stereo not given),?,-25%,i
CC(C)Nc1cc(-c2c[nH]c(C(=O)N[C@H](CO)c3cccc(Cl)c3)c2)c(Cl)cn1,-22%,?,0%
Clc1ccc2ncc(-c3cccc(NC4CNC4)n3)n2c1,-30%,0.61µM*,?
COc1ccc(NC(=O)CCS(=O)(=O)c2nc(-c3cccs3)cc(C(F)(F)F)n2)cc1,?,35µM*,.
O=C(c1ccoc1)N1CCC(Oc2ccccc2-c2nc(-c3ccccc3)no2)C1 (stereo not given),-8%,?,-2%
O=C(NCc1cccs1)c1ccc2oc(-c3ccccn3)nc2c1,1%,79%,i
O=C(C1CCCC1)N1CC2(CCN(Cc3c[nH]c4ccccc34)CC2)Cc2ccccc21,?,?,3%
Cc1nn2c(c1-c1ccccc1Oc1ccccc1)N(Cc1cccc(O)c1)CCC2,?,?,-13%[88.5 µM]
COc1cncc(N2C[C@@H]3[C@H](C2)N(CCOc2ccccc2)C(=O)C(C)(C)[S+]3(=O)[O-])c1,-3%,3%,10µM*
COc1cccc(C(=O)N2CCOc3ccc(CN4CCCCC4)cc3C2)c1,7%,1%,-6%
O=C(CCc1nc2cccnc2n1-c1ccccc1)Nc1ccc(Cl)c(Cl)c1,-29%,7.1µM*,.
CCc1ccccc1NC(=O)C(CC)Oc1ccccc1-c1nnc(-c2ccccc2)o1 (stereo not given),?,8.9µM*,.
CCN1CCN(CCNC(=O)c2cccc3c2CCN3C(=O)Nc2ccc(C)cc2)CC1,-7%,13µM*,-1%
Cc1ccc(C)c(S(=O)(=O)N2c3ccccc3CC2c2nc(C(C)C)no2)c1 (stereo not given),?,-23%,i
Cc1ccc(-n2ncc3c(N4CCC(Cc5ccccc5)CC4)ncnc32)cc1,-6%,-8%,.
SMILES,SNCA viab count,SNCA expr inhib,GPT2 inh
CCn1nccc1C(=O)NCCC1CCN(C(=O)Nc2cc(F)cc(F)c2)CC1,6%,17%,i
COC(=O)/C=C/C(=O)N(O)CCCCNCc1ccc(COC(=O)Nc2cccc3ccccc23)cc1,24µM*,.,i
CNC(=O)c1cccc(Nc2ncc3c(n2)CN([S+](=O)([O-])c2cccc(OC)c2)CCN3)c1,-19%,-22%,i
Cc1ccc(CS(=O)(=O)c2ncc(Cl)c(C(=O)Nc3nc4ccc(C)cc4s3)n2)cc1,4%,-12%,.
Cc1nn2c(c1-c1ccccc1OCc1ccccc1)N(Cc1ccc(C(=O)O)s1)CCC2,?,11µM*,-20%
O=C(c1ccc(C(F)(F)F)cc1)N1CCCC(C(=O)N2CCC(c3ccccc3)CC2)C1 (stereo not given),-13%,-24%,1%
O=C(COc1ccc(F)cc1)N1CCOc2ccc(N3CCOCC3)cc2C1,-3%,11%,4%
CCC(c1cccs1)N1C(=O)[C@H]2CN(CCC(C)C)C[C@H]2C1=O (stereo not given in full),?,3.5µM*,i
O=C(Nc1ccccc1)NC1CCN(Cc2cccc(-c3ccc(F)c(F)c3)c2)CC1,-26%,-2%,-29%
CC(=O)Nc1ccc(C(=O)N2CCCC(c3nc(C)ncc3-c3cccc(C)c3)C2)cc1 (stereo not given),-13%,?,3%
O=C1c2ccccc2C(=O)c2c(NCCc3ccc(O)cc3)ccc(NCCc3ccc(O)cc3)c21,28µM*,?,2%
Cc1ccc(Nc2ccnc(N3CCC(NC(=O)c4ccccc4C)CC3)n2)cc1,?,?,3%
CNc1nc(Nc2ccc(C(=O)N3CCOCC3)cc2OC)ncc1Cl,2%,62%,2%
COc1ccc(-c2cc(-c3ccncc3)c3cncn3c2)cc1,-11%[87.6 µM],-14%[87.6 µM],-1%[88.5 µM]
COc1ccc(Cl)cc1NC(=O)CCS(=O)(=O)c1nc(-c2cccs2)cc(C(F)(F)F)n1,-23%,28µM*,.
Cn1ccnc1CNC(=O)CC(c1cccc(O)c1)c1ccccc1Cl (stereo not given),-1%,3%,0%
COc1cc(C)c2c(c1C)C[C@H](C(C)C(=O)NCc1cccs1)CC2 (stereo not given in full),-16%[87.6 µM],-16%[87.6 µM],i
Cc1cc(C)cc(-c2ccc(CN3CCCC(NC(=O)c4ccccn4)C3)cc2)c1 (stereo not given),-10%,-30%,-10%
Cc1cccc(CN2CCCn3nc(C)c(-c4ccccc4-c4ccccc4)c32)n1,?,4.5µM*,i
O=C(c1ccc(OCCN2CCCCC2)cc1)c1c(-c2ccc(O)cc2)sc2cc(O)ccc12,?,7%,8.9µM*!
CN(C)c1ccc(C(=O)N2CCc3cn(C)c4cccc(c34)C2)cc1,1%,-12%,0%
Cc1cccc(-c2[nH]c(C(C)(C)C)nc2-c2ccc3c(c2)OCO3)n1,-16%,-31%,2%
O=C(NCCc1ccc(Cl)cc1)C1CCN(c2ccnc3ccnn23)CC1,0%,-25%,i
Nc1cccc(-c2ccc(N3CCCCC3)nn2)c1,-10%,1.8µM*,-5%
CC(Cc1ccc2c(c1)OCO2)CN1CCC(CO)(CN2CCCC2)CC1 (stereo not given),4%,10%,0%
SMILES,SNCA viab count,SNCA expr inhib,GPT2 inh
Cc1ccc(-c2ccccc2CN2CCC(C(=O)NCC(F)(F)F)CC2)cc1Cl,-9%,?,-1%
CCCC(=O)c1cc2c(cc1NC(=O)c1ccccc1F)OCCO2,-4%,14µM*,.
COc1ccc(NC(=O)N2CCc3c(C(=O)NCCCN4CCCC4=O)cccc32)cc1,16%,10µM*,0%
O=C(NCCCc1ccccc1)c1nc2sccn2c1-c1ccc(F)cc1,?,-10%[87.6 µM],i
COCCCNC(=O)c1ccc2nnc(-c3ccc([S+](C)(=O)[O-])cc3)n2c1,-2%,21%,i
O=C(NCCN1CCCCC1)c1ccc(-c2ccc(N3CCSCC3)nc2)cc1,3%,59%,i
CC1CCN(c2ccc(-c3cccc(N)c3)nn2)CC1,-19%,1.4µM*,1%
Cc1nn2c(c1-c1ccccc1Oc1ccccc1)N(Cc1ccccc1O)CCC2,?,2µM*,-24%[88.5 µM]
COc1ccc(NC(=O)N2CCc3c(C(=O)Nc4ccc5c(c4)OCO5)cccc32)cc1,18%,7.9µM*,i

# Compound activity from PubChem BioAssay.
